Measurements reported in article PMC8384837, “Expanding the binding specificity for RNA recognition by a PUF domain”.

Target: PUM1 PUF domain R8-HWK (Homo sapiens, UniProt Q14671 828-1176, N1122H;Y1123W;Q1126K)
Experiment: yeast three-hybrid, YBZ-1, SC-Leu-His + 0.5 mM 3-AT, 4 days
Conditions: tags: N-Gal4 AD-HA kept; label: inside an RPR1-promoter hybrid RNA with tandem MS2 sites; ssRNA
Procedure, shortened: (§1)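 The interaction score is the log change in how often each variant appears, from input to selection. Frequencies came from PCR-amplified, Illumina-sequenced repeat regions of Pumilio-1 PUF domain libraries grown in strain YBZ-1 (LexA–MS2 coat fusion, HIS3 reporter) alongside matching RNA elements. Input plates were SC-Leu and selection plates were SC-Leu-His + 0.5 mM 3-AT, each for four days, and the log2 calculation used a pseudocount of 1 where a variant was absent.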

PUM1 PUF domain R8-HWK, sequence (Q14671 828-1176 N1122H/Y1123W/Q1126K): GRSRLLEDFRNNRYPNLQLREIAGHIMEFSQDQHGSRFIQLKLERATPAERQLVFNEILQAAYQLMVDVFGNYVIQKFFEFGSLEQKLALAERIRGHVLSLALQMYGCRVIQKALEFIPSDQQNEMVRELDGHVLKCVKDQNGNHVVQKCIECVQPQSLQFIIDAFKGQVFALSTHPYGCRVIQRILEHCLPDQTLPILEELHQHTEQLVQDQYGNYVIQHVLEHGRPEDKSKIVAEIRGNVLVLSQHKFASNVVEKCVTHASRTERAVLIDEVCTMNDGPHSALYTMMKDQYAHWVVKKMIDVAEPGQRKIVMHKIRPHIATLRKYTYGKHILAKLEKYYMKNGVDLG

Row | Sequence | binding signal
1 | GGCUAGAACUAGUGGAUCCCCCGGCGCCCGGCGGCUCGAGCCCGGGUAAGCGUAAAUAGUCUGCAUGCCGCCGGGCGCCAUGCCUGCAGGUCGACUCUAGAAAACAUG | 2.42 log2 enrichment (interaction score)
2 | GGCUAGAACUAGUGGAUCCCCCGGCGCCCGGCGGCUCGAGCCCGGGUAAGGGUAAAUAGUCUGCAUGCCGCCGGGCGCCAUGCCUGCAGGUCGACUCUAGAAAACAUG | 2.46 log2 enrichment (interaction score)
3 | GGCUAGAACUAGUGGAUCCCCCGGCGCCCGGCGGCUCGAGCCCGGGUAAGUGUAAAUAGUCUGCAUGCCGCCGGGCGCCAUGCCUGCAGGUCGACUCUAGAAAACAUG | 2.36 log2 enrichment (interaction score)

Target: PUM1 PUF domain R5-RSM (Homo sapiens, UniProt Q14671 828-1176, C1007R;R1008S;Q1011M)
Experiment: as above
Conditions: tags: N-Gal4 AD-HA kept; label: inside an RPR1-promoter hybrid RNA with tandem MS2 sites; ssRNA
Procedure, shortened: as §1

Row | Sequence | binding signal
4 | GGCUAGAACUAGUGGAUCCCCCGGCGCCCGGCGGCUCGAGCCCGGGUAAGUGUCAAUAGUCUGCAUGCCGCCGGGCGCCAUGCCUGCAGGUCGACUCUAGAAAACAUG | 3.66 log2 enrichment (interaction score)
5 | GGCUAGAACUAGUGGAUCCCCCGGCGCCCGGCGGCUCGAGCCCGGGUAAGUGUGAAUAGUCUGCAUGCCGCCGGGCGCCAUGCCUGCAGGUCGACUCUAGAAAACAUG | 0.3 log2 enrichment (interaction score)
6 | GGCUAGAACUAGUGGAUCCCCCGGCGCCCGGCGGCUCGAGCCCGGGUAAGUGUAAAUAGUCUGCAUGCCGCCGGGCGCCAUGCCUGCAGGUCGACUCUAGAAAACAUG | 1.04 log2 enrichment (interaction score)

Target: PUM1 PUF domain R3-MRG (Homo sapiens, UniProt Q14671 828-1176, C935M;Q939G)
Experiment: as above
Conditions: tags: N-Gal4 AD-HA kept; label: inside an RPR1-promoter hybrid RNA with tandem MS2 sites; ssRNA
Procedure, shortened: as §1

Row | Sequence | binding signal
7 | GGCUAGAACUAGUGGAUCCCCCGGCGCCCGGCGGCUCGAGCCCGGGUAAGUGUAAAUAGUCUGCAUGCCGCCGGGCGCCAUGCCUGCAGGUCGACUCUAGAAAACAUG | 0.61 log2 enrichment (interaction score)
8 | GGCUAGAACUAGUGGAUCCCCCGGCGCCCGGCGGCUCGAGCCCGGGUAAGUGUAAUUAGUCUGCAUGCCGCCGGGCGCCAUGCCUGCAGGUCGACUCUAGAAAACAUG | 2.8 log2 enrichment (interaction score)
9 | GGCUAGAACUAGUGGAUCCCCCGGCGCCCGGCGGCUCGAGCCCGGGUAAGUGUAAGUAGUCUGCAUGCCGCCGGGCGCCAUGCCUGCAGGUCGACUCUAGAAAACAUG | 5.6 log2 enrichment (interaction score)

Target: PUM1 PUF domain R3-GWL (Homo sapiens, UniProt Q14671 828-1176, C935G;R936W;Q939L)
Experiment: as above
Conditions: tags: N-Gal4 AD-HA kept; label: inside an RPR1-promoter hybrid RNA with tandem MS2 sites; ssRNA
Procedure, shortened: as §1

Row | Sequence | binding signal
10 | GGCUAGAACUAGUGGAUCCCCCGGCGCCCGGCGGCUCGAGCCCGGGUAAGUGUAAAUAGUCUGCAUGCCGCCGGGCGCCAUGCCUGCAGGUCGACUCUAGAAAACAUG | 3.81 log2 enrichment (interaction score)
11 | GGCUAGAACUAGUGGAUCCCCCGGCGCCCGGCGGCUCGAGCCCGGGUAAGUGUAAUUAGUCUGCAUGCCGCCGGGCGCCAUGCCUGCAGGUCGACUCUAGAAAACAUG | 3.82 log2 enrichment (interaction score)
12 | GGCUAGAACUAGUGGAUCCCCCGGCGCCCGGCGGCUCGAGCCCGGGUAAGUGUAAGUAGUCUGCAUGCCGCCGGGCGCCAUGCCUGCAGGUCGACUCUAGAAAACAUG | 1.08 log2 enrichment (interaction score)
